Sampled rows, rich in hits. Any-hit rate of the full collection: about 7.9%.
MCF10A rerep = inducers of DNA re-replication in MCF 10A breast cells. MCF 10A DNA re-replication, Hoechst nuclear intensity, 48 h. Potency, µM (doses to about 46.1 µM), inactives show at the top dose activity, positive = re-replication, actives largely listed as activators. 2.9% of 350,000 active. AID 624296; note: % of control where 0% means no effect; nearly all actives have a fitted effect of over 50% in size
HT1080NT lethal = kills 2HG-producing HT-1080-NT fibrosarcoma cells; HT-1080-NT fibrosarcoma viability, CellTiter-Glo ATP luminescence, 48 h; Potency, µM (series often up to 46.1 µM), for the others: at the top dose activity, negative = less viability, hits mostly cytotoxic; 1.6% of 360,000 active;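 note: NT is the 2HG producing partner of a matched IDH1 knockdown line; 0% = DMSO-treated cells and -100% = media-only wells without cells; nearly all actives have a fitted effect of over 55% in size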
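A 48-hour cytotoxicity screen used HT-1080-NT cells plated 2 hours before compound delivery. ATP-based CellTiter-Glo luminescence measured viability, normalized to DMSO and no-cell controls.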
KB-V1 MDR tox = KB-V1 MDR subline cytotoxicity; AID 1347076; 3.4% of 400,000 active; Potency, µM (series often up to 46.1 µM), actives largely listed as cytotoxic; KB-V1 MDR cells viability, CellTiter-Glo, 72 h; note: % is set by controls: 0 for no effect and ±100 for the full control effect; nearly all actives have a fitted effect of over 60% in size
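Drug-selected KB-V1 cells, grown in DMEM lacking phenol red with 10% FBS, receive compound titrations; after three days at 37 degrees C, surviving cell ATP is quantified by CellTiter-Glo luminescence and responses normalized and curve-fitted.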
KB-3-1 cytotox = kills parental KB-3-1 adenocarcinoma cells; KB-3-1 viability, CellTiter-Glo ATP luminescence, 72 h; Potency, µM (top dose mostly 46.1 µM), usual class: cytotoxic; 1.4% of 400,000 active; AID 1347075; note: % is set by controls: 0 for no effect and ±100 for the full control effect; nearly all actives have a fitted effect of over 60% in size
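Here the drug-naive KB-3-1 line serves as comparator for MDR sub-line selectivity; cells received compound titrations, 72 h at 37 °C, then CellTiter-Glo readout.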
HT1080 IDH1KD tx = kills HT-1080 cells with IDH1 knockdown; Potency, µM (series often up to 46.1 µM), for the others: top-dose activity, negative = toxicity, hits mostly cytotoxic; 2% of 360,000 active; HT-1080 IDH1 knockdown viability, ATP luminescence, 48 h; AID 686971;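 note: 0% = DMSO wells and -100% = cell-free medium wells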
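Luminescent ATP read-out (CellTiter-Glo, 10 min at room temperature) after 48 h compound exposure at 37 °C gave viability of IDH1-knockdown HT-1080 cells. Activity was normalised to DMSO and cell-free wells, then fitted as concentration-response curves.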
SW480 rereplic = DNA re-replication induction in SW480 cells | SW480 DNA re-replication, Hoechst DNA content imaging, 48 h | 1.8% of 340,000 active | Potency, µM (highest dose often 46.1 µM), without a hit: top-dose re-replication activation, most hits filed as activators; note: % of control where 0% means no effect; nearly all actives have a fitted effect of over 55% in size
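Readout is total intensity of Hoechst-stained nuclei, excited at 405 nm and collected at 500-530 nm. Compound treatment lasted 48 hr at 37 C in 5% CO2 before staining.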
* hit, by the source's call; i = inactive; ? = inconclusive; nt = not tested or not shown; [ ] = dose if it differs, or a comment. Calls come from the whole dose curve; as a rule, active = well fitted curve in the direction sought with a large enough effect; inconclusive = small, poorly fitted or top-dose-only effect, or another doubt; inactive = no such curve, though single readings can be large; an effect the other way counts as inactive or inconclusive. Potency is the fitted concentration of half-maximal effect.

SMILES	MCF10A rerep	HT1080NT lethal	KB-V1 MDR tox	KB-3-1 cytotox	HT1080 IDH1KD tx	SW480 rereplic
CC(=O)c1ccc(N2CCN(S(=O)(=O)c3ccc4c(c3)NC(=O)CC(=O)N4)CC2)cc1	18%	?	i	i	?	10%
CS(=O)(=O)N(CC(=O)NCCSC1CCCCC1)c1ccccc1	-21%	-4%	?	i	10%	1%
Fc1ccc(-[n+]2nc(Nc3ccccc3)sc2-c2c3ccccc3cc3ccccc23)cc1	-52%	21µM*	?	i	23µM*	-22%[9.22 µM]
CCOC(=O)c1ccc(N2N=C(C)/C(=C/C=C/c3ccco3)C2=O)cc1	?	2%	i	i	1%	-2%
Cn1c(/C=C/c2ccccc2)nc2ccccc21	13%	?	i	i	?	-2%
COCCN(CC(=O)Nc1ccccc1C(F)(F)F)C(=O)/C=C/c1cc(Cl)c2c(c1)OCCO2	12%	-1%	3.7µM*	i	-34%	17%
CCOCCCNc1nc2nc3ccc(C)cn3c(=O)c2cc1C(=O)NCC1CCCO1 (centres undefined)	10µM*	24%	i	i	8%	9.2µM*
CC(=O)N(C1=C(N)C(=O)c2ccccc2C1=O)c1ccccc1	-5%	-27%	i	?	?	?
COc1ccc(NC(=O)C(C)N2c3cccc4cccc(c34)S2(=O)=O)cc1 (centres undefined)	-23%	-20%	i	i	-18%	4%
CCn1c(=O)c2sccc2n2c(CCCC(=O)N3CCN(c4cccc(Cl)c4)CC3)nnc12	nt	nt	i	i	nt	nt
CCn1c(SCC(=O)Nc2ccc(C(C)=O)cc2)nc2nc3c(cc2c1=O)CCCC3	?	6%	i	i	-9%	2%
O=C(c1cc2ccccc2o1)N(Cc1ccco1)Cc1cccs1	?	-1%	i	i	0%	9%
Cc1ccccc1N(CC(=O)N/N=C/c1ccc(F)cc1)C(=O)c1ccccc1	5%	-8%	i	i	-9%	4%
O=C(c1cnc2ccc(Cl)cc2c1Cl)N1CCOCC1	-4%	-20%	i	i	4%	-5%
O=C(N[C@@H]1C/C=C\C[C@H](CC(=O)N(CCO)Cc2ccccc2)C(=O)N[C@@H](Cc2ccccc2)COC1=O)OCC1c2ccccc2-c2ccccc21	13µM*	-10%	i	?	-12%	?
NC(Cc1ccc(C(F)(F)F)cc1)c1csc(Nc2cc(NCc3ccco3)ncn2)n1 (centres undefined)	nt	23µM*	i	i	16µM*	nt
CN1CCN(C(=S)Nc2cccc(Cl)c2)CC1	17%	9%	13µM*	i	13%	6%
Cc1nn(C)c(C)c1NS(=O)(=O)c1ccc(N2CCCC2=O)cc1	?	-29%	?	?	?	63%
O=C(COc1ccc(F)cc1)N(c1ccccn1)C1CCCCC1	11%	1%	21µM*	i	17%	-73%
C=CCNC(=S)N/N=C/c1ccc(C(F)(F)F)cc1	22%	?	i	?	-12%	58%
Cc1ccc(S(=O)(=O)NCCN=C(CN2CCCC2)NS(=O)(=O)c2ccc(C)cc2)cc1	1%	11%	6.5µM*	i	-3%	7%
Cc1cccc(Nc2nc(N)c([N+](=O)[O-])c(N3CC(C)CC(C)C3)n2)c1 (centres undefined)	26%	16µM*	21µM*	?	21µM*	?
CNc1nc2cc([N+](=O)[O-])c([N+](=O)[O-])cc2nc1NC	25%	3.3µM*	i	8.2µM*	3.3µM*	-3%
CC(C)Cc1nnc(NC(=O)CCC(=O)Nc2ccccc2F)s1	-5%	6%	i	i	9%	-15%
COc1ccc(C(=O)Nc2c(O)ccc3ccccc23)cc1OC	0%	-16%	i	i	?	-19%
SMILES	MCF10A rerep	HT1080NT lethal	KB-V1 MDR tox	KB-3-1 cytotox	HT1080 IDH1KD tx	SW480 rereplic
C=C/C(C)=C/CC1C(=C)CCC2C(C)(C(=O)O)CCCC12C (centres undefined)	2%	-4%	i	i	4%	-10%
COc1ccc(-c2csc(NC(=O)c3ccccc3F)n2)cc1	13%	7%	i	i	3%	-7%
O=C(COC(=O)c1ccc(S(=O)(=O)N2CCCC2)cc1)Nc1ccc(Cl)cc1	0%	12%	i	i	2%	-3%
COc1cc(Nc2c3c(nc4ccccc24)CCC3)cc(OC)c1OC	8.2µM*	1.5µM*	3.7µM*	2.3µM*	2.1µM*	13µM*
COc1cc(OC)cc(-c2cc3cc4c(cc3cn2)OCO4)c1	?	0.92µM*	?	?	0.58µM*	2.6µM*
CCCOc1ccc(OCCNC2CCCC2)cc1	?	-3%	23µM*	i	0%	-4%
COc1cc(C(=O)NCCNc2nc3c(C)c(C)ccc3cc2C#N)cc(OC)c1OC	21µM*	-1%	i	i	4%	?
Cc1ccc(C(=O)Nc2ccncc2)cc1S(=O)(=O)N1CCCCC1	nt	-2%	15µM*	?	-17%	nt
COc1ccc(C)c2sc(N(CCCN(C)C)C(=O)c3ccc(S(=O)(=O)N4CCc5ccccc5C4)cc3)nc12	16µM*	?	10µM*	?	?	?
Cc1cccc(C)c1OCC(O)CNS(=O)(=O)c1ccccc1C(=O)N1CCCCC1 (centres undefined)	10%	-5%	4.6µM*	i	-2%	0%
CC(C)CC(c1nnnn1Cc1ccccc1)N1CCN(C(=O)c2ccco2)CC1 (centres undefined)	1%	1%	i	i	-1%	-3%
COC(=O)[C@]12CCCCC=C1N(Cc1ccc3c(c1)OCO3)C(=O)[C@H](CC(=O)NCCc1ccccc1OC)C2	nt	?	i	i	12µM*	nt
Cc1cccc(Nc2cc(C)nc3ccccc23)c1	11%	-2%	i	i	-17%	-25%

Source: PubChem BioAssay (National Center for Advancing Translational Sciences (NCATS))
